# Tests used:
# Assay in all cases: PBM; 200 nM protein, PBS
# Details in all cases: dsDNA, one strand shown
# [1] = biological target: HESX1 (Homo sapiens, UniProt Q9UBX0 95-180, R165K)
# [2] = biological target: SHOX (Homo sapiens, UniProt O15266 103-189)
# [3] = biological target: ALX4 (Homo sapiens, UniProt Q9H161 200-286, Q225E)
# [4] = biological target: HESX1 (Homo sapiens, UniProt Q9UBX0 95-180)
# [5] = biological target: MSX2 (Homo sapiens, UniProt P35548 130-214, R199I)
# [6] = biological target: ALX1 (Homo sapiens, UniProt Q15699 118-204, L144V)
# [7] = biological target: ALX3 (Homo sapiens, UniProt O95076 139-225, N203Q)
# [8] = biological target: SHOX (Homo sapiens, UniProt O15266 103-189, R173C)
# [9] = biological target: ALX1 (Homo sapiens, UniProt Q15699 118-204, L144R)
# [10] = biological target: ALX3 (Homo sapiens, UniProt O95076 139-225)
# [11] = biological target: PROP1 (Homo sapiens, UniProt O75360 56-141)
# [12] = biological target: HESX1 (Homo sapiens, UniProt Q9UBX0 95-180, R109Q)
# [13] = biological target: PROP1 (Homo sapiens, UniProt O75360 56-141, R99H)
# [14] = biological target: ALX3 (Homo sapiens, UniProt O95076 139-225, L168Q)
# [15] = biological target: HESX1 (Homo sapiens, UniProt Q9UBX0 95-180, P111T)
# [16] = biological target: ALX3 (Homo sapiens, UniProt O95076 139-225, L168V)
# [17] = biological target: PROP1 (Homo sapiens, UniProt O75360 56-141, F88S)
# [18] = biological target: HESX1 (Homo sapiens, UniProt Q9UBX0 95-180, F115L)
# [19] = biological target: ALX1 (Homo sapiens, UniProt Q15699 118-204)
# [20] = biological target: ALX3 (Homo sapiens, UniProt O95076 139-225, N203S)
# Chain of ALX3 (Homo sapiens, UniProt O95076 139-225, N203S) (O95076 139-225 N203S): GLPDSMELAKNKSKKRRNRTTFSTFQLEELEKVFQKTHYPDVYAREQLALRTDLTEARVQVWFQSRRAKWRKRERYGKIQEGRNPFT
# Chain of ALX1 (Homo sapiens, UniProt Q15699 118-204, L144V) (Q15699 118-204 L144V): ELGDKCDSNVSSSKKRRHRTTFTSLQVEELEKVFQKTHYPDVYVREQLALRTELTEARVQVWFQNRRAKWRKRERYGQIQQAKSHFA
# Chain of ALX1 (Homo sapiens, UniProt Q15699 118-204) (Q15699 118-204): as the sequence (Q15699 118-204 L144V) above, with V27L counted along it
# Chain of ALX1 (Homo sapiens, UniProt Q15699 118-204, L144R) (Q15699 118-204 L144R): as the sequence (Q15699 118-204 L144V) above, with V27R counted along it
# Chain of ALX3 (Homo sapiens, UniProt O95076 139-225, L168V) (O95076 139-225 L168V): as the sequence (O95076 139-225 N203S) above, with L30V, S65N counted along it
# Chain of SHOX (Homo sapiens, UniProt O15266 103-189, R173C) (O15266 103-189 R173C): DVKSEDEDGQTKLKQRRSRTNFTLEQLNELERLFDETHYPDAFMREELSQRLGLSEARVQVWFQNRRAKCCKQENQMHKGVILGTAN
# Chain of HESX1 (Homo sapiens, UniProt Q9UBX0 95-180, F115L) (Q9UBX0 95-180 F115L): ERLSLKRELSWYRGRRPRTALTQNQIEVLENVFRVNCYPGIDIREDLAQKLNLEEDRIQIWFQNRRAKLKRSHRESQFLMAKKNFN
# Chain of ALX4 (Q9H161 200-286 Q225E): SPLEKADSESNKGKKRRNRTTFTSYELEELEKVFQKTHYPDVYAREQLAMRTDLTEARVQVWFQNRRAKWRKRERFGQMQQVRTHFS
# Chain of HESX1 (Homo sapiens, UniProt Q9UBX0 95-180, R165K) (Q9UBX0 95-180 R165K): as the sequence (Q9UBX0 95-180 F115L) above, with L21F, R71K counted along it
# Chain of HESX1 (Homo sapiens, UniProt Q9UBX0 95-180) (Q9UBX0 95-180): as the sequence (Q9UBX0 95-180 F115L) above, with L21F counted along it
# Chain of PROP1 (Homo sapiens, UniProt O75360 56-141) (O75360 56-141): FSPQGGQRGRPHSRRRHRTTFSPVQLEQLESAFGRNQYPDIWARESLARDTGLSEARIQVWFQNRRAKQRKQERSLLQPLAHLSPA
# Chain of PROP1 (Homo sapiens, UniProt O75360 56-141, F88S) (O75360 56-141 F88S): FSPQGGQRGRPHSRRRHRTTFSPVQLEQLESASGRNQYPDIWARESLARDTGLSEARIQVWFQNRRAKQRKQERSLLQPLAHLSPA
# Chain of ALX3 (Homo sapiens, UniProt O95076 139-225, L168Q) (O95076 139-225 L168Q): as the sequence (O95076 139-225 N203S) above, with L30Q, S65N counted along it
# Chain of ALX3 (Homo sapiens, UniProt O95076 139-225) (O95076 139-225): as the sequence (O95076 139-225 N203S) above, with S65N counted along it
# Chain of HESX1 (Homo sapiens, UniProt Q9UBX0 95-180, R109Q) (Q9UBX0 95-180 R109Q): as the sequence (Q9UBX0 95-180 F115L) above, with R15Q, L21F counted along it
# Chain of PROP1 (Homo sapiens, UniProt O75360 56-141, R99H) (O75360 56-141 R99H): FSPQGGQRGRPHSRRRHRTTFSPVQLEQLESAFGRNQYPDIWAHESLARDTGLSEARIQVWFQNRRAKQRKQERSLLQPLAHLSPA
# Chain of SHOX (Homo sapiens, UniProt O15266 103-189) (O15266 103-189): as the sequence (O15266 103-189 R173C) above, with C71R counted along it
# Chain of HESX1 (Homo sapiens, UniProt Q9UBX0 95-180, P111T) (Q9UBX0 95-180 P111T): as the sequence (Q9UBX0 95-180 F115L) above, with P17T, L21F counted along it
# Chain of ALX3 (Homo sapiens, UniProt O95076 139-225, N203Q) (O95076 139-225 N203Q): as the sequence (O95076 139-225 N203S) above, with S65Q counted along it
# Chain of MSX2 (P35548 130-214 R199I): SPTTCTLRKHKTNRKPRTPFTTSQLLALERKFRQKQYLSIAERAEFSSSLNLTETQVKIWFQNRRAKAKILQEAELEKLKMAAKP
Sequence,binding signal [1],binding signal [2],binding signal [3],binding signal [4],binding signal [5],binding signal [6],binding signal [7],binding signal [8],binding signal [9],binding signal [10],binding signal [11],binding signal [12],binding signal [13],binding signal [14],binding signal [15],binding signal [16],binding signal [17],binding signal [18],binding signal [19],binding signal [20]
ACCAATTA,"13.7 upbm affinity estimate (log intensity, higher = more binding, comparable within an allelic series)","12.7 upbm affinity estimate (log intensity, higher = more binding, comparable within an allelic series)","13.8 upbm affinity estimate (log intensity, higher = more binding, comparable within an allelic series)","13.6 upbm affinity estimate (log intensity, higher = more binding, comparable within an allelic series)","13.4 upbm affinity estimate (log intensity, higher = more binding, comparable within an allelic series)","12.1 upbm affinity estimate (log intensity, higher = more binding, comparable within an allelic series)","8.43 upbm affinity estimate (log intensity, higher = more binding, comparable within an allelic series)","10.4 upbm affinity estimate (log intensity, higher = more binding, comparable within an allelic series)","11.7 upbm affinity estimate (log intensity, higher = more binding, comparable within an allelic series)","12.8 upbm affinity estimate (log intensity, higher = more binding, comparable within an allelic series)","12 upbm affinity estimate (log intensity, higher = more binding, comparable within an allelic series)","10.8 upbm affinity estimate (log intensity, higher = more binding, comparable within an allelic series)","12.3 upbm affinity estimate (log intensity, higher = more binding, comparable within an allelic series)","11.1 upbm affinity estimate (log intensity, higher = more binding, comparable within an allelic series)","12.3 upbm affinity estimate (log intensity, higher = more binding, comparable within an allelic series)","10.7 upbm affinity estimate (log intensity, higher = more binding, comparable within an allelic series)","7.81 upbm affinity estimate (log intensity, higher = more binding, comparable within an allelic series)","8.41 upbm affinity estimate (log intensity, higher = more binding, comparable within an allelic series)","12.7 upbm affinity estimate (log intensity, higher = more binding, comparable within an allelic series)","8.62 upbm affinity estimate (log intensity, higher = more binding, comparable within an allelic series)"
TAATTGCA,"12 upbm affinity estimate (log intensity, higher = more binding, comparable within an allelic series)","11.4 upbm affinity estimate (log intensity, higher = more binding, comparable within an allelic series)",,"12.1 upbm affinity estimate (log intensity, higher = more binding, comparable within an allelic series)","13 upbm affinity estimate (log intensity, higher = more binding, comparable within an allelic series)",,,"9.1 upbm affinity estimate (log intensity, higher = more binding, comparable within an allelic series)",,,"11.1 upbm affinity estimate (log intensity, higher = more binding, comparable within an allelic series)","8.74 upbm affinity estimate (log intensity, higher = more binding, comparable within an allelic series)","11.1 upbm affinity estimate (log intensity, higher = more binding, comparable within an allelic series)","10.2 upbm affinity estimate (log intensity, higher = more binding, comparable within an allelic series)","10.6 upbm affinity estimate (log intensity, higher = more binding, comparable within an allelic series)",,"7.7 upbm affinity estimate (log intensity, higher = more binding, comparable within an allelic series)","7.5 upbm affinity estimate (log intensity, higher = more binding, comparable within an allelic series)",,
GTAATTGA,"12.5 upbm affinity estimate (log intensity, higher = more binding, comparable within an allelic series)","11.9 upbm affinity estimate (log intensity, higher = more binding, comparable within an allelic series)","12.8 upbm affinity estimate (log intensity, higher = more binding, comparable within an allelic series)","12.6 upbm affinity estimate (log intensity, higher = more binding, comparable within an allelic series)","12.5 upbm affinity estimate (log intensity, higher = more binding, comparable within an allelic series)","11.7 upbm affinity estimate (log intensity, higher = more binding, comparable within an allelic series)","8.3 upbm affinity estimate (log intensity, higher = more binding, comparable within an allelic series)","9.41 upbm affinity estimate (log intensity, higher = more binding, comparable within an allelic series)","11.2 upbm affinity estimate (log intensity, higher = more binding, comparable within an allelic series)","12.4 upbm affinity estimate (log intensity, higher = more binding, comparable within an allelic series)","11.3 upbm affinity estimate (log intensity, higher = more binding, comparable within an allelic series)","8.99 upbm affinity estimate (log intensity, higher = more binding, comparable within an allelic series)","11.5 upbm affinity estimate (log intensity, higher = more binding, comparable within an allelic series)","10.4 upbm affinity estimate (log intensity, higher = more binding, comparable within an allelic series)","11 upbm affinity estimate (log intensity, higher = more binding, comparable within an allelic series)","9.76 upbm affinity estimate (log intensity, higher = more binding, comparable within an allelic series)","7.49 upbm affinity estimate (log intensity, higher = more binding, comparable within an allelic series)","7.6 upbm affinity estimate (log intensity, higher = more binding, comparable within an allelic series)","12.3 upbm affinity estimate (log intensity, higher = more binding, comparable within an allelic series)","8.44 upbm affinity estimate (log intensity, higher = more binding, comparable within an allelic series)"
CAATTATG,"12.7 upbm affinity estimate (log intensity, higher = more binding, comparable within an allelic series)","12.1 upbm affinity estimate (log intensity, higher = more binding, comparable within an allelic series)","13.1 upbm affinity estimate (log intensity, higher = more binding, comparable within an allelic series)","12.9 upbm affinity estimate (log intensity, higher = more binding, comparable within an allelic series)","12.8 upbm affinity estimate (log intensity, higher = more binding, comparable within an allelic series)","11.7 upbm affinity estimate (log intensity, higher = more binding, comparable within an allelic series)","8.45 upbm affinity estimate (log intensity, higher = more binding, comparable within an allelic series)","9.62 upbm affinity estimate (log intensity, higher = more binding, comparable within an allelic series)","11.4 upbm affinity estimate (log intensity, higher = more binding, comparable within an allelic series)","12.4 upbm affinity estimate (log intensity, higher = more binding, comparable within an allelic series)","11.5 upbm affinity estimate (log intensity, higher = more binding, comparable within an allelic series)","9.11 upbm affinity estimate (log intensity, higher = more binding, comparable within an allelic series)","11.5 upbm affinity estimate (log intensity, higher = more binding, comparable within an allelic series)","10.5 upbm affinity estimate (log intensity, higher = more binding, comparable within an allelic series)","11.2 upbm affinity estimate (log intensity, higher = more binding, comparable within an allelic series)","9.96 upbm affinity estimate (log intensity, higher = more binding, comparable within an allelic series)","7.66 upbm affinity estimate (log intensity, higher = more binding, comparable within an allelic series)","7.82 upbm affinity estimate (log intensity, higher = more binding, comparable within an allelic series)","12.3 upbm affinity estimate (log intensity, higher = more binding, comparable within an allelic series)","8.59 upbm affinity estimate (log intensity, higher = more binding, comparable within an allelic series)"
